# According to PubChem BioAssay (NCATS):
# Several values for one entry are separate records, joined by “and”; a condition that tells them apart may be missing. Identical values can stand only once. Records with an inconclusive call do not appear. Activity calls are given as the source filed them. Calls come from the whole dose curve; as a rule, active = well fitted curve in the direction sought with a large enough effect; inconclusive = small, poorly fitted or top-dose-only effect, or another doubt; inactive = no such curve, though single readings can be large; an effect the other way counts as inactive or inconclusive.
# Assays:
# [1] = qHTS Screen of the MIPE 4.0 Collection Against Ewings Sarcoma (RDES) (AID 1259252); note: nearly all actives have a fitted effect of over 35% in size; note: potency is the fitted concentration of half-maximal effect
# Summary of the method: (§1)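 After a 4 h attachment period in RPMI/5% FBS, cells were pin-dosed with test compounds; DMSO served as negative and 9.2 uM bortezomib (final) as positive control. Luminescent CellTiter-Glo signal at 48 h defined viability.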
# [2] = qHTS Screen of the MIPE 4.0 Collection Against Ewings Sarcoma (TC71) (AID 1259253); note: nearly all actives have a fitted effect of over 40% in size; note: potency is the fitted concentration of half-maximal effect
# Summary of the method: as §1
# [3] = qHTS Screen of the MIPE 4.0 Collection Against Ewings Sarcoma (EW8) (AID 1259255); note: nearly all actives have a fitted effect of over 35% in size; note: potency is the fitted concentration of half-maximal effect
# Summary of the method: as §1
# [4] = qHTS Screen of the MIPE 4.0 Collection Against Ewings Sarcoma (TC32) (AID 1259256); note: nearly all actives have a fitted effect of over 45% in size; note: potency is the fitted concentration of half-maximal effect
# Summary of the method: as §1
# [5] = Identifying Small Molecule Inhibitors of Pancreatic Cancer Stem Cells (Panc1, Spheroid) (AID 1259359);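 note: potency is the fitted concentration of half-maximal effect; compound exposure lasted 48 h before reading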
# Summary of the method: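 Monolayer and spheroid cultures are compared. Spheroids form over 14 days in stem cell medium on hydrogel-coated low-attachment plates, then are exposed to compound for 48 h before CellTiter-Glo luminescence.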
# [6] = P-glycoprotein substrates identified in KB-8-5-11 adenocarcinoma cell line, qHTS therapeutic library screen (AID 1346987); note: nearly all actives have a fitted effect of over 65% in size; note: potency is the fitted concentration of half-maximal effect
# Summary of the method: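 Steps: plate 500 KB-8-5-11 cells/well in DMEM + 10% FCS (colchicine removed); pin compounds in dose-response; incubate 72 h, 37 degree C, 5% CO2; add CellTiter-Glo, 5 min; read luminescence.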
# [7] = NS1 protein of Zika virus - qHTS assay to identify small molecule inhibitors in human HEK 293 cells (AID 1347053); note: nearly all actives have a fitted effect of over 55% in size; note: potency is the fitted concentration of half-maximal effect
# Summary of the method: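 HEK 293 cells, seeded 20 h at 37 C, were pretreated with compound 1 h, then infected with ZIKV MR766 (MOI = 0.5) for 24 h. NS1 was read by TR-FRET with two anti-NS1 antibodies, normalized to uninfected and infected wells.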
# [8] = Identifying Small Molecule Inhibitors of Pancreatic Cancer Stem Cells (A278, Adherent) (AID 1259361); note: nearly all actives have a fitted effect of over 35% in size
# Summary of the method: (§2)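 Adherent (2D) versus sphere (3D) formats; spheres generated 14 d in SCM beforehand. Compound transferred by pin tool after 4 h, 48 h incubation, CellTiter-Glo endpoint.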
# [9] = Identifying Small Molecule Inhibitors of Pancreatic Cancer Stem Cells (Panc1, Adherent) (AID 1259362); conditions: Potency: viability; note: potency is the fitted concentration of half-maximal effect
# Summary of the method: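 After a 4 h attachment period, compounds were pinned into wells and cultures held 48 h under standard incubator conditions. Viability was then measured as CellTiter-Glo luminescence following 10 min at room temperature.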
# [10] = P-glycoprotein substrates identified in KB-3-1 adenocarcinoma cell line, qHTS therapeutic library screen (AID 1346986);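 note: potency is the fitted concentration of half-maximal effect; potency is for cytotoxicity meaning loss of cell viability; nearly all actives have a fitted effect of over 60% in size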
# Summary of the method: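 Cells seeded 500/well in DMEM/10% FCS; compounds pinned in dose-response; 72 h incubation; CellTiter-Glo added, 5 min, luminescence. KB-8-5-11 run ±tariquidar to test reversal of P-gp resistance.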
# [11] = Identifying Small Molecule Inhibitors of Pancreatic Cancer Stem Cells (A2780, Spheroid) (AID 1259357); conditions: Potency: A2780 spheroid viability;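 note: compound exposure lasted 48 h before the ATP luminescence read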
# Summary of the method: (§3)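 Cytotoxicity read by CellTiter-Glo luminescence after 48 h compound exposure at 37C; percent activity scaled between DMSO-treated cells and cell-free wells. Spheroid formats used cells pre-formed 14 days in stem cell media on hydrogel.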
# [12] = Identifying Small Molecule Inhibitors of Pancreatic Cancer Stem Cells (SN12C, Adherent) (AID 1259358);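 note: cell survival measured after 48 h of compound exposure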
# Summary of the method: as §2
# [13] = Identifying Small Molecule Inhibitors of Pancreatic Cancer Stem Cells (SN12C, Spheroid) (AID 1259360); conditions: Potency: SN12C spheroid viability; note: potency is the fitted concentration of half-maximal effect
# Summary of the method: as §3
SMILES,Potency [1],Potency [2],Potency [3],Potency [4],Potency [5],Potency [6],Potency [7],IC50 (viability decrease) [8],Potency [9],Potency [10],Potency [11],Potency [12],Potency [13]
CC(C)(C)c1cnc(CSc2cnc(NC(=O)C3CCNCC3)s2)o1,132 nM (active),187 nM (active),148 nM (active),148 nM (active),418 nM (active),inactive,1320 nM (active),,,,,,
O=C(NCCCNc1nc(Nc2cccc(NC(=O)N3CCCC3)c2)ncc1I)c1cccs1,13200 nM (active),16600 nM (active),1870 nM (active),2350 nM (active),,,,6.62 µM (active) and 14.8 µM (active),11.8 µM (active) and 16.6 µM (active),11600 nM (active),,,
Cc1cc(N2CCOCC2)cc2[nH]c(-c3c(NC[C@@H](O)c4cccc(Cl)c4)cc[nH]c3=O)nc12,118 nM (active),590 nM (active),20900 nM (active),1870 nM (active),,14.8 µM (active) and 18.4 µM (active),inactive,,,,,,
O=C(C=Cc1cccnc1)NCCCCC1CCN(C(=O)c2ccccc2)CC1,,4.2 nM (active),7.4 nM (active),4.2 nM (active),,,inactive,inactive,inactive,,inactive,inactive,2.1 nM (active)
O=C1CCC[C@@H]2[C@H]3CCC[N+]4([O-])CCC[C@@H](CN12)[C@@H]34 (stereo not given in full),inactive,inactive,inactive,inactive,,inactive,inactive,,,,,,
